Laboratory results from PubChem BioAssay (NCATS).
Results filed as inconclusive are left out. More than one record can exist for a structure, and the calls need not agree. Activity calls are given as the source filed them. The call rests on the fitted dose curve; in most records, active means well fitted curve in the direction sought with a large enough effect; inconclusive means small, poorly fitted or top-dose-only effect, or another doubt; inactive means no such curve, though single readings can be large; an effect the other way counts as inactive or inconclusive.

How the values were obtained:
[1] = molecular target: Glutathione peroxidase 1 (Homo sapiens) (UniProt P07203); assay: Primary qHTS Assay for Inhibitors of Recombinant Selenoprotein Glutathione Peroxidase 1 (GPX1) (AID 1845191); further: nearly all actives have a fitted effect of over 65% in size
In short: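 GR-coupled assay: compounds preincubated 30 min at room temperature with GPX1, then reaction started with CHP; final 10 nM GPX1, 1 mM GSH, 0.5 mM CHP, 0.5 mM NADPH, 100 nM GR, 0.01% BSA, pH 7.5 Tris buffer. NADPH fluorescence (340/450 nm) read at 0 and 15 min.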

[2] = molecular target: Phospholipid hydroperoxide glutathione peroxidase GPX4 (Homo sapiens) (UniProt P36969); assay: Primary qHTS Assay for Inhibitors of Recombinant Selenoprotein Glutathione Peroxidase 4 (GPX4) (AID 1845192); further: nearly all actives have a fitted effect of over 65% in size; further: potency means the concentration at half of the fitted maximal effect
In short: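 GR-coupled assay: recombinant GPX4 preincubated 30 min with compound at room temperature; final 200 nM GPX4, 1 mM GSH, 0.5 mM cumene hydroperoxide, 0.5 mM NADPH, 100 nM GR, 0.01% BSA, pH 7.5 Tris. NADPH fluorescence (340/450 nm) read at 0 and 15 min.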

[3] = Quantitative High-Throughput drug screen in 47 multiple myeloma cell lines against the NCATS MIPE library collection: FR4_PLB cell viability assay (AID 1918924; further: nearly all actives have a fitted effect of over 35% in size; further: potency means the concentration at half of the fitted maximal effect)
In short: (§1)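 Myeloma cell lines, 500 cells per well, exposed to MIPE 4.0 library compounds for 48 h at 37C, 5% CO2. Viability from ATP by CellTiter-Glo luminescence; normalised to DMSO (100%) and media-only (0%) wells.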

[4] = Quantitative High-Throughput drug screen in 47 multiple myeloma cell lines against the NCATS MIPE library collection: Delta47_JCRB cell viability assay (AID 1918925; further: nearly all actives have a fitted effect of over 45% in size; further: potency means the concentration at half of the fitted maximal effect)
In short: (§2)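 Primary qHTS used for cherry-picking: cells at 500/well, library compounds for 48 h (37C, 5% CO2), luminescent ATP assay.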

[5] = Quantitative High-Throughput drug screen in 47 multiple myeloma cell lines against the NCATS MIPE library collection: EJM_DSMZ cell viability assay (AID 1918926; further: nearly all actives have a fitted effect of over 30% in size; further: potency means the concentration at half of the fitted maximal effect)
In short: as §2

[6] = Quantitative High-Throughput drug screen in 47 multiple myeloma cell lines against the NCATS MIPE library collection: AMO1_DSMZ cell viability assay (AID 1918927; further: nearly all actives have a fitted effect of over 30% in size; further: potency means the concentration at half of the fitted maximal effect)
In short: as §2

[7] = Quantitative High-Throughput drug screen in 47 multiple myeloma cell lines against the NCATS MIPE library collection: KMM1_JCRB cell viability assay (AID 1918960); further: nearly all actives have a fitted effect of over 30% in size; further: potency means the concentration at half of the fitted maximal effect;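 on viability (% of DMSO): 100% = DMSO-treated cells and 0% = medium-only wells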
In short: (§3)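 Luminescence from CellTiter-Glo, taken after 5 min at room temperature, reports cellular ATP as viability. Cells (500 per well) had been treated 48 h at 37 °C with MIPE 4.0 compounds, scaled between DMSO and medium-only controls.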

[8] = Quantitative High-Throughput drug screen in 47 multiple myeloma cell lines against the NCATS MIPE library collection: Karpas417_ECACC cell viability assay (AID 1918961); details: Karpas417 myeloma viability, CellTiter-Glo ATP luminescence, 48 h; viability (% of DMSO): at 45.8 µM (top of the series) unless noted; further: potency means the concentration at half of the fitted maximal effect
In short: as §1

[9] = Quantitative High-Throughput drug screen in 47 multiple myeloma cell lines against the NCATS MIPE library collection: ARD_JJKsccE7 cell viability assay (AID 1918929; further: potency means the concentration at half of the fitted maximal effect)
In short: as §2

[10] = Quantitative High-Throughput drug screen in 47 multiple myeloma cell lines against the NCATS MIPE library collection: Karpas620_DSMZ cell viability assay (AID 1918959); further: nearly all actives have a fitted effect of over 30% in size; further: potency means the concentration at half of the fitted maximal effect
In short: as §1

[11] = Quantitative High-Throughput drug screen in 47 multiple myeloma cell lines against the NCATS MIPE library collection: KHM11_PLB cell viability assay (AID 1918962); further: nearly all actives have a fitted effect of over 35% in size; further: potency means the concentration at half of the fitted maximal effect
In short: as §1

[12] = Quantitative High-Throughput drug screen in 47 multiple myeloma cell lines against the NCATS MIPE library collection: JIM3_ECACC cell viability assay (AID 1918963; further: nearly all actives have a fitted effect of over 35% in size; further: potency means the concentration at half of the fitted maximal effect)
In short: as §1

[13] = molecular target: Luciferin 4-monooxygenase (Photinus pyralis) (UniProt P08659); assay: Primary firefly luciferase (FLuc) qHTS assay for identification of artifact compounds. (AID 1845220); further: nearly all actives have a fitted effect of over 60% in size
In short: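 D-luciferin and ATP (10 uM each, final) in Tris acetate buffer pH 7.6 were incubated with compounds for 15 min at room temperature. The reaction was started with 10 nM Photinus pyralis luciferase and luminescence read after 5 min. Percent inhibition was fitted to a 4-parameter Hill equation.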

[14] = Primary fluorescence-based thiol-reactive (MSTI) qHTS assay for identification of artifact compounds. (AID 1845221);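 further: thiol-reactive compounds lower the probe fluorescence signal; nearly all actives have a fitted effect of over 65% in size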
In short: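 Reactivity toward the thiol probe MSTI (4 uM) is scored by fluorescence at Ex/Em 525/598 nm after 1 h at room temperature. Acetyl-MSTI and MSTI define the activity scale.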

[15] = Primary redox qHTS assay for identification of artifact compounds. (AID 1845223)
In short: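 Amplex Red (25 uM) and HRP (250 mU/mL) in HBSS, with compounds for 15 min, then 250 uM DTT for 30 min, room temperature, dark. Fluorescence 525/598 nm read; normalized to DMSO and 10 uM DA3003; Hill fit.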

[16] = test system: Nanoluciferase (engineered Oplophorus gracilirostris luciferase); assay: Primary Nanoluciferase (NLuc) qHTS assay for identification of artifact compounds. (AID 1845222);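 further: 0% = DMSO and -100% = no enzyme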
In short: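 Diluted conditioned medium from NLuc-expressing S16 cells treated with compounds for 15 min at room temperature, then Nano-Glo substrate added; luminescence read after 5 min. Percent inhibition versus no-enzyme and DMSO controls fitted to 4-parameter Hill equation.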

[17] = Quantitative High-Throughput drug screen in 47 multiple myeloma cell lines against the NCATS MIPE library collection: ARP1_JJKsccF8 cell viability assay (AID 1918928; further: nearly all actives have a fitted effect of over 40% in size; further: potency means the concentration at half of the fitted maximal effect)
In short: as §3

Chain of Glutathione peroxidase 1 (Homo sapiens) (P07203 whole entry, looked up): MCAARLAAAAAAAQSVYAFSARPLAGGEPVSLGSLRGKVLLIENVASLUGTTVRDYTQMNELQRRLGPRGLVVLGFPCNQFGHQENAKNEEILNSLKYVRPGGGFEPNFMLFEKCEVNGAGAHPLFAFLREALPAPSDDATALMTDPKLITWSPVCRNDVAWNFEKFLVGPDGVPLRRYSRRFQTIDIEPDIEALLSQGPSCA
Chain of Phospholipid hydroperoxide glutathione peroxidase GPX4 (Homo sapiens) (P36969 whole entry, looked up): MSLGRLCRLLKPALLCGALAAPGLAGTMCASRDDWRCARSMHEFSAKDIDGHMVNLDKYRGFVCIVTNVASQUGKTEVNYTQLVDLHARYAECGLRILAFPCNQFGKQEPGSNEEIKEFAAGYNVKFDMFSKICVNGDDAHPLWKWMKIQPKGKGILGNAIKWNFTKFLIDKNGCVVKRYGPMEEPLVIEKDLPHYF

OC(CCN1CCCCC1)(c1ccccc1)C1CC2C=CC1C2 (stereo not drawn)
inactive: Potency [1] | Potency [2] | Potency [3] | Potency [4] | Potency [5] | Potency [6] | Potency [7] | Potency [8]

COc1ccc(COc2cc3oc(=O)c4cc(C(C)O)ccc4c3cc2OC)cc1 (stereo not drawn)
inactive: Potency [1] | Potency [2]
active: Potency [3] 13.2 µM | Potency [4] 11.8 µM | Potency [5] 16.6 µM | Potency [6] 5.9 µM | Potency [9] 3.72 µM | Potency [10] 4.69 µM | Potency [7] 4.69 µM | Potency [11] 7.43 µM | Potency [12] 16.6 µM

CCN(c1ccccc1)c1cc(NC)[n+](C)c(C)n1
inactive: Potency [1] | Potency [2] | Potency [3] | Potency [4] | Potency [10] | Potency [7] | Potency [12]
active: Potency [6] 0.743 µM | Potency [11] 0.235 µM

Cc1cc2c(C(C)C)c(O)c(O)c(C=O)c2c(O)c1-c1c(C)cc2c(C(C)C)c(O)c(O)c(C=O)c2c1O
10.1 µM (active) and inactive: Potency [2]
inactive: Potency [1] | Potency [7]
active: Potency [3] 10.5 µM | Potency [4] 8.33 µM | Potency [5] 20.9 µM | Potency [10] 8.33 µM | Potency [11] 10.5 µM | Potency [12] 8.33 µM

COc1cc(Oc2ccnc3cc(OC)c(OC)cc23)ccc1NC(=O)NC(C)c1nccs1 (stereo not drawn)
inactive: Potency [1] | Potency [2] | Potency [13] | Potency [14] | outcome [15] | Potency [5]
active: Potency [12] 20.9 µM

CN1CCN(CCCN2c3ccccc3Sc3ccc(C(F)(F)F)cc32)CC1
inactive: Potency [1] | Potency [2] | Potency [3] | Potency [5] | Potency [7]
active: Potency [4] 4.69 µM | viability (% of DMSO) [8] 113% | Potency [11] 10.5 µM | Potency [12] 8.33 µM

COc1ccc(CC2=NN3C([C@@H](CCc4ccccc4)[C@@H](C)O)=NC(C)C3C(=O)N2)cc1OC (stereo partly drawn)
inactive: Potency [1] | Potency [2] | Potency [3] | Potency [5] | Potency [6] | Potency [10] | Potency [7]

Oc1ccc(C2CNCCc3c2cc(O)c(O)c3Cl)cc1 (stereo not drawn)
inactive: Potency [1] | Potency [2] | Potency [3] | Potency [4] | Potency [5] | Potency [6] | Potency [9] | Potency [7] | Potency [12]

CCCCNc1cc(C(=O)O)cc(S(N)(=O)=O)c1Oc1ccccc1
inactive: Potency [1] | Potency [2] | Potency [3] | Potency [4] | Potency [5] | Potency [6] | Potency [7] | Potency [12]

CS(=O)(=O)c1cccc(CNc2nc(Nc3ccc4c(c3)CCC(=O)N4)ncc2C(F)(F)F)c1
inactive: Potency [1] | Potency [2] | Potency [13] | Potency [14] | outcome [16]
active: Potency [4] 18.7 µM | Potency [5] 23.5 µM | Potency [6] 9.35 µM | Potency [10] 4.69 µM | Potency [7] 4.18 µM | Potency [8] 2.64 µM | Potency [11] 14.8 µM | Potency [12] 18.7 µM

CC(=O)Oc1ccccc1C(=O)O
active: Potency [5] 8.33 µM
inactive: Potency [1] | Potency [2] | Potency [3] | Potency [17] | Potency [7]

Cc1cn[nH]c1
inactive: Potency [1] | Potency [2]
active: Potency [3] 0.0526 µM | Potency [4] 0.296 µM | Potency [5] 0.105 µM | Potency [7] 0.526 µM

COc1ccc([C@@H]2CC(=O)c3c(O)cc(O[C@@H]4O[C@H](CO[C@@H]5O[C@@H](C)[C@H](O)[C@@H](O)[C@@H]5O)[C@@H](O)[C@H](O)[C@@H]4O)cc3O2)cc1O
inactive: Potency [1] | Potency [3] | Potency [4] | Potency [5] | Potency [6] | Potency [17] | Potency [10] | Potency [7] | Potency [8] | Potency [11] | Potency [12]

Cc1cccc(-c2[nH]c(C(C)(C)C)nc2-c2ccc3nccnc3c2)n1
inactive: Potency [1] | Potency [2]
active: Potency [4] 3.32 µM | Potency [10] 6.62 µM | Potency [7] 4.69 µM | Potency [12] 2.64 µM

COc1cc2c(cc1OC)CN(CCc1ccc(NC(=O)c3cccc4c(=O)c5cccc(OC)c5[nH]c34)cc1)CC2
active: Potency [12] 6.62 µM
inactive: Potency [1] | Potency [13] | Potency [14] | outcome [16] | Potency [4] | Potency [17] | Potency [7]

Fc1ccc(Cl)cc1-c1nc(Nc2ccncc2)c2nccnc2n1
active: Potency [5] 8.33 µM | Potency [6] 5.26 µM | Potency [12] 13.2 µM
inactive: Potency [1] | Potency [3] | Potency [10] | Potency [8]

CC(C)NCC(O)COc1ccc(COCCOC(C)C)cc1 (stereo not drawn)
inactive: Potency [1] | Potency [2] | Potency [17] | Potency [10] | Potency [7] | Potency [11] | Potency [12]

CCOc1ccn(-c2ccc(F)cc2)c(=O)c1C(=O)Nc1ccc(Oc2ccnc(N)c2Cl)c(F)c1
inactive: Potency [1] | Potency [13] | Potency [14] | outcome [16] | outcome [15] | Potency [12]
active: Potency [3] 18.7 µM | Potency [6] 18.7 µM | Potency [17] 14.8 µM

Cc1c(CCOc2ccc(C(=O)O)cc2)c2cc(Cl)ccc2n1C(c1ccccc1)c1ccccc1
inactive: Potency [1] | Potency [3] | Potency [5] | Potency [10] | Potency [7] | Potency [8] | Potency [11] | Potency [12]

S=C(NCc1ccc2c(c1)OCO2)N1CCN(c2ncnc3c2oc2ccccc23)CC1
active: Potency [3] 27 µM | Potency [4] 1.08 µM | Potency [6] 2.7 µM | Potency [17] 3.03 µM | Potency [9] 0.855 µM | Potency [10] 2.41 µM | Potency [7] 1.36 µM | Potency [8] 4.29 µM | Potency [11] 0.855 µM | Potency [12] 5.4 µM
inactive: Potency [1] | Potency [13] | Potency [14] | outcome [16] | outcome [15]

O=C(Nc1cccnc1)N1CCC(Cc2cccc(Oc3ccc(C(F)(F)F)cn3)c2)CC1
inactive: Potency [1] | Potency [13] | Potency [14] | outcome [16] | outcome [15]
active: Potency [3] 16.6 µM | Potency [4] 9.35 µM | Potency [5] 18.7 µM | Potency [6] 9.35 µM | Potency [7] 7.43 µM
